Compound activity deposited in PubChem BioAssay by National Center for Advancing Translational Sciences (NCATS).
Eya2 phos inh – inhibitors of human Eya2 phosphatase activity. recombinant Eya2, OMFP fluorescence dephosphorylation (OMFP is methylfluorescein phosphate). Potency, µM (top dose mostly 76.9 µM), hits mostly inhibitors. 330,000 tested, 0.006% active
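Eya2 protein (added as 0.2 uM solution) was preincubated with compound for 10 min at ambient temperature in 50 mM HEPES pH 7.5, 50 mM NaCl, 5 uM MgCl2, 0.05% BSA, 1 mM DTT. OMFP (added at 50 uM) then reacted 10 min; fluorescence read at 485/525 nm.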
USP2a block – inhibitors of human ubiquitin-specific protease USP2a; AID 463254; 330,000 tested, 0.01% active; Potency, µM (series often up to 38.3 µM), usual class: inhibitors; USP2 core, Ub-CHOP2 coupled fluorogenic reporter, 485/531; O75604
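Deubiquitinase activity read as fluorescence (485/531 nm) after Ub-CHOP2 cleavage activates the enterokinase reporter on its substrate; USP2 core 10nM, Ub-CHOP2 and substrate 25nM each, 30min compound preincubation then 60min RT; data normalized to NEM, curves fitted.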
ERG Ets-DNA blk – inhibitors of human ERG Ets domain-DNA interaction. P11308. fluorescence polarization, His-ERG Ets domain / labelled DNA. Potency, µM (top dose mostly 76.9 µM), hits mostly inhibitors. 370,000 tested, 0.028% active; active = well fitted inhibition curve with a large enough effect in the polarisation, with a control signal flat; inconclusive = small, poorly fitted or top-dose-only effect, or effect the other way, or a change in a side signal; inactive = no such curve, though single readings can be large or run the other way; the % refers to the polarisation;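 also: polarization taken with two DNA probes labelled with fluorescein and Texas red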
Target sequence (P11308 whole entry, looked up, the tested form may be a part): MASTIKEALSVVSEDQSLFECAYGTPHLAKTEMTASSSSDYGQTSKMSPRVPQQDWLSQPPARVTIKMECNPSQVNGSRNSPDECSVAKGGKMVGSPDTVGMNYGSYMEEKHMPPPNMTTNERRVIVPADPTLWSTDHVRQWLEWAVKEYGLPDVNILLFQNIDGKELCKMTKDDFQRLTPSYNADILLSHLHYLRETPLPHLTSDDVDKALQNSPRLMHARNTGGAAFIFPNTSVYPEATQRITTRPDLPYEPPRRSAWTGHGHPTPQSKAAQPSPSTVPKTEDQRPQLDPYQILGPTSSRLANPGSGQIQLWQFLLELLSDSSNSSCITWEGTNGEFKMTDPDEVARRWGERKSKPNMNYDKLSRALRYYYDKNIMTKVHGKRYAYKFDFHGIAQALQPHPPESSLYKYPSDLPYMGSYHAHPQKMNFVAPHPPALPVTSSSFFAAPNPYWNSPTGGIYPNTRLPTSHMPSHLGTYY
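His-tagged ERG Ets domain (1 uM in the protein solution; 300mM KCl, 50mM Tris-HCl, 1mM EDTA, 1mM DTT, pH 7.5) received compound, then a probe mix of 5 nM fluorescein-DNA and 100nM Texas-615-DNA. Fluorescence polarization was read for both dyes.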
RGS4 inhibitor – inhibitors of human regulator of G protein signaling 4; P49798; Transcreener GDP fluorescence polarization, RGS4-accelerated GTP hydrolysis; Potency, µM (series often up to 114 µM), usual class: inhibitors; 390,000 tested, 0.039% active; AID 504845; also: nearly all actives have a fitted effect of over 75% in size
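MLSMR compounds (23 nl, pin-transferred) preincubated 10 min at room temperature with a 500nM (2x) first reagent, then RGS4 at 900nM (2x) plus Transcreener GDP mix added; fluorescence polarization (620/688 nm) read before and after 90 min at 30 °C.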
A number is an active result; 0 = inactive; ? = inconclusive; - = no result given; ! = not active in a repeat. Rows were chosen to be rich in hits. Some 0.08% of all compounds tested hit in one or more screens of this group. Unless noted, calls follow the shape of the dose curve; as a rule, active = well fitted curve in the direction sought with a large enough effect; inconclusive = small, poorly fitted or top-dose-only effect, or another doubt; inactive = no such curve, though single readings can be large; an effect the other way counts as inactive or inconclusive.

SMILES	Eya2 phos inh	USP2a block	ERG Ets-DNA blk	RGS4 inhibitor
COC(=O)C1=C(C)NC(C)=C(C(=O)OCCSc2ccccc2)C1C (centres undefined)	-	-	-	37.7µM
CCN(CC)C(=S)SCC(=O)c1ccccc1	0	0	0	0
CN(C)C(CNC(=O)/C=C/c1cccc(Cl)c1)c1ccccc1 (centres undefined)	0	0	39.8µM	0
CC(=O)c1cccc(S(=O)(=O)N2CCN(c3nc(-c4cccs4)nc4ccccc34)CC2)c1	-	-	-	0
CCCn1cnc2c1c(=O)n(CCCCC(C)=O)c(=O)n2C	0	-	-	23.8µM!
NCCCN(Cc1ccc(Cl)c(Cl)c1)c1ccccn1	-	-	-	0
COc1ccc(-c2csc(N(CCCN(C)C)C(=O)c3ccccc3C)n2)cc1	50.1µM	0	0	0
CCN(CC)C(=S)SSC(=S)N(CC)CC	0	0	0	1.06µM!
CCCCCCCCCCCCCCCCCCc1ccc(C(=O)/C=C\C(=O)O)cc1	-	-	-	0
COc1ccc(-c2csc(N(CCCN(C)C)C(=O)c3ccccc3Cl)n2)cc1	-	-	0	0
Cn1nc(-c2ccc(F)cc2)nc2c(=O)n(C)c(=O)nc1-2	-	-	-	0
COc1ccc(C(=O)N(Cc2ccco2)Cc2cccs2)c(OC)c1	-	-	-	0
Cc1cc2cc(CNC(=O)c3ccc(S(=O)(=O)N4CCCC4)cc3)ccc2n1C	0	0	?	0
C#CCOCCOCCOCCNc1nc(N2CCN(C(=O)CCCCCCCCCCNC(=O)[C@H](CCCN=C(N)N)n3cc(C[C@@H](C)CC)nn3)CC2)nc(N2CCN(C(=O)CCCCCCCCCCNC(=O)[C@@H]([C@H](C)CC)n3cc(CCCCCN)nn3)CC2)n1	?	10µM	-	-
CCCCc1ccc(NC(=O)Nc2cc(C)nn2C)cc1	0	0	31.6µM	0
CCCN(CC(=O)Nc1ccc(F)c(F)c1F)C(=O)C1CC(=O)N(Cc2ccccc2)C1 (centres undefined)	0	0	35.5µM	0
Clc1ccc(-c2nc3sccn3c2/C=N/OCc2ccc(Cl)c(Cl)c2)cc1	-	-	-	2.99µM
COC1=C2C[C@H](C)C[C@H](OC)[C@@H](O)[C@@H](C)C=C(C)[C@H](OC(N)=O)[C@@H](OC)C=CC=C(C)C(=O)NC(=CC1=O)C2=O	-	-	-	0
O=c1oc2c(O)c(O)cc3c(=O)oc4c(O)c(O)cc1c4c23	0	1.12µM	0	?
C#CCOCCOCCOCCNc1nc(N2CCN(C(=O)CCCCCCCCCCNC(=O)[C@@H](CCC(=O)O)n3cc(CCCCCN)nn3)CC2)nc(N2CCN(C(=O)CCCCCCCCCCNC(=O)[C@H](CCCCN)n3cc(C[C@@H](C)CC)nn3)CC2)n1	0	?	0	?
C#CCOCCOCCOCCNc1nc(N2CCN(C(=O)CCCCCCCCCCNC(=O)[C@H]([C@@H](C)CC)n3cc(CCCCN=C(N)N)nn3)CC2)nc(N2CCN(C(=O)CCCCCCCCCCNC(=O)[C@H](CCCN=C(N)N)n3cc(C[C@@H](C)CC)nn3)CC2)n1	0	11.2µM	-	-
COc1ccc(CN(Cc2ccccc2)C(=O)c2ccno2)cc1COc1ccc(NC(C)=O)cc1	-	-	-	0
CCN(CC)S(=O)(=O)c1ccc(C(=O)NCc2ccc3c(c2)cc(C)n3C)cc1	0	0	31.6µM	0
Cn1c2c(c3cnc4cc(Cl)ccc4c31)CN(Cc1ccc(Cl)cc1)CC2	-	-	-	0
CCOC(=O)C1=C(C)NC(=S)NC1c1cc(C)sc1C (centres undefined)	0	0	0	0
SMILES	Eya2 phos inh	USP2a block	ERG Ets-DNA blk	RGS4 inhibitor
CCCCCCCCc1ccc(-c2ccc(C(=O)O)cc2)cc1	0	-	-	21.2µM
COc1ccc(/C=C/C(=O)CC(=O)/C=C/c2cccc(O)c2OC)cc1O	-	-	-	0
Cc1onc(-c2ccccc2Cl)c1C(=O)Nc1nnc(C2CCCCC2)s1	-	-	-	0
Cc1cc2cc(CNC(=O)c3cccs3)ccc2n1C	0	0	17.8µM	?
Cc1ccc(S(=O)(=O)N2[C@@H](c3ccccc3)C(C(=O)O)=CC[C@H]2c2ccc(Cl)c(Cl)c2)cc1	0	0	0	0
COc1ccc(-c2csc(N3CCN(C(=O)c4ccco4)CC3)n2)cc1	0	11.2µM	0	0
CC(=O)Nc1cc(O)c2nonc2c1O	-	-	-	0
Cn1nc(-c2cccnc2)nc2c(=O)n(C)c(=O)nc1-2	-	-	-	0
O=[N+]([O-])c1cc(/C=N/N2CCOCC2)cs1	0	0	31.6µM	0
CCN(CC)C(=O)Cn1cnc2c1c(=O)n(C)c(=O)n2C	0	0	0	0
CCC(CC)C(=O)NCc1ccc2c(c1)cc(C)n2C	0	0	0	0
C=C1CCN(C(CC(C)C)C(=O)O)S(=O)(=O)c2ccccc21 (centres undefined)	-	-	-	0
N#CC(C#N)=C(N)/C(C#N)=C/c1ccc2[nH]ccc2c1	-	-	-	0
Oc1ccccc1/C=N/n1c(COc2ccccc2)n[nH]c1=S	0	0	28.2µM	0
C=CC(=O)c1ccc(CCCCCC)cc1	0	-	-	2.67µM
CCc1n[nH]c(=S)n1/N=C/c1ccc2c(c1)OCO2	0	0	0	0
Cc1cc(C(=O)OCC(=O)c2cccc([N+](=O)[O-])c2)c2cccc(C)c2n1	?	11.2µM	0	0
CCOC(=O)c1c(NC(=O)C2=C(C)NC(=S)NC2c2ccccc2C(F)(F)F)sc(C)c1C (centres undefined)	0	0	35.5µM	0
CCCN1CNc2c(c(=O)[nH]c(=S)n2CCCc2ccccc2)C1	-	-	-	0
CCc1n[nH]c(=S)n1/N=C/c1ccc(N(C)c2ccccc2)cc1	0	0	5.01µM	0
CC(C)CNc1ncnc2oc(-c3ccco3)c(-c3ccco3)c12	-	-	-	0
Cc1ccc(S(=O)(=O)N2[C@@H](c3ccccc3F)C(C(=O)O)=CC[C@H]2c2ccc(Cl)c(Cl)c2)cc1	?	11.2µM	0	0
Cc1ccc(SCC(=O)Nc2ccc(C(=O)Nc3ccc(O)cc3)cc2)cc1	0	11.2µM	0	0
Cc1oc2cc(O)ccc2c(=O)c1-c1nncn1-c1ccccc1	0	0	35.5µM	0
